Assay [1] is described as follows: qHTS of pediatric cancer cell lines to identify multiple opportunities for drug repurposing: Primary screen for BT-12 cells (AID 1347101).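 For activity change, negative = cytotoxic: plate controls were DMSO for no effect and bortezomib positive control for full effect.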 Note: nearly all actives have a fitted effect of over 25% in size. Note: potency is the fitted concentration of half-maximal effect. The method, boiled down:
(§1)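 Cells (500-1,000/well) rested 5 h, then received compounds for 48 h; metabolically active cells were measured by CellTiter-Glo luminescence. Final concentrations spanned up to 46 µM (MIPE, 11-point) or 0.59 nM-46 µM (NPC, 8-point) in primary screens, 11-point in follow-ups.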

Assay [2] in a line: qHTS of pediatric cancer cell lines to identify multiple opportunities for drug repurposing: Primary screen for Rh18 cells (AID 1347102). For activity change, negative = cytotoxic: % is set by controls: 0 for no effect and ±100 for the full control effect. Note: nearly all actives have a fitted effect of over 65% in size. Note: potency is the fitted concentration of half-maximal effect. The essentials: as §1
Assay [3] in a line: qHTS of pediatric cancer cell lines to identify multiple opportunities for drug repurposing: Primary screen for OHS-50 cells (AID 1347103).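 For activity change, negative = cytotoxic: plate controls were DMSO neutral control for no effect and bortezomib positive control for full effect.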 Note: nearly all actives have a fitted effect of over 40% in size. Note: potency is the fitted concentration of half-maximal effect. The essentials:
as §1

Assay [4] in a line: qHTS of pediatric cancer cell lines to identify multiple opportunities for drug repurposing: Primary screen for RD cells (AID 1347104).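 Note: plate controls were DMSO for no effect and bortezomib for full effect; nearly all actives have a fitted effect of over 55% in size.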 The method, boiled down: (§2)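 Following a 5-hour attachment period, cells at 500-1,000/well received compounds and were cultured for 48 hours. CellTiter-Glo was added and luminescence read to estimate viable, metabolically active cells.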
Assay [5] can be described thus: qHTS of pediatric cancer cell lines to identify multiple opportunities for drug repurposing: Primary screen for MG 63 (6-TG R) cells (AID 1347105). For activity change, negative = cytotoxic: % is set by controls: 0 for no effect and ±100 for the full control effect. Note: nearly all actives have a fitted effect of over 50% in size. Note: potency is the fitted concentration of half-maximal effect. The method, boiled down:
as §2

Assay [6] in a line: qHTS of pediatric cancer cell lines to identify multiple opportunities for drug repurposing: Primary screen for control Hh wild type fibroblast cells (AID 1347106).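 Note: series mostly up to about 46 µM; % is set by controls: 0 for no effect and ±100 for the full control effect; a drop in luminescence marks cytotoxicity and a rise apparent proliferation; nearly all actives have a fitted effect of over 55% in size.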 The essentials: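 Viability after 48 h compound treatment at 37C, 500-1,000 cells/well, read as ATP luminescence with CellTiter-Glo. Primary screens used 11-point (MIPE, 0.78 nM-46 µM) or 8-point (NPC, 0.59 nM-46 µM) final concentrations; follow-up screens used 11-point dilutions.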

Assay [7] can be described thus: qHTS of pediatric cancer cell lines to identify multiple opportunities for drug repurposing: Primary screen for Rh30 cells (AID 1347107). Note: series mostly up to about 46 µM; % is set by controls: 0 for no effect and ±100 for the full control effect; nearly all actives have a fitted effect of over 75% in size. The method, boiled down:
as §1

Assay [8] is described as follows: qHTS of pediatric cancer cell lines to identify multiple opportunities for drug repurposing: Primary screen for Rh41 cells (AID 1347108).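 For activity change, negative = cytotoxic: series mostly up to about 46 µM; luminescence drop marks cytotoxic hits.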 Note: nearly all actives have a fitted effect of over 70% in size. Note: potency is the fitted concentration of half-maximal effect. The essentials: as §2
Assay [9] is described as follows: qHTS of pediatric cancer cell lines to identify multiple opportunities for drug repurposing: Confirmatory screen for NB1643 cells (AID 1347109).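 Note: plate controls were DMSO for no effect and bortezomib for full effect; nearly all actives have a fitted effect of over 45% in size.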 The method, boiled down: as §1
A short description of assay [10]: qHTS of pediatric cancer cell lines to identify multiple opportunities for drug repurposing: Confirmatory screen for A673 cells (AID 1347110).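 Note: cells exposed to compound for 48 h before the viability read; nearly all actives have a fitted effect of over 65% in size.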 Note: potency is the fitted concentration of half-maximal effect. The essentials: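 Cells plated at 500-1,000/well were treated five hours later with multi-point dilutions up to 46 µM final. After two days, CellTiter-Glo was added and luminescence read.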

Records with an inconclusive call do not appear. A number with no mark means an inactive call. Active and inactive are the calls of the source. Calls come from the whole dose curve; as a rule, active = well fitted curve in the direction sought with a large enough effect; inconclusive = small, poorly fitted or top-dose-only effect, or another doubt; inactive = no such curve, though single readings can be large; an effect the other way counts as inactive or inconclusive.

Consider `CCN(CC)CCNC(=O)c1cc(Cl)c(N)cc1OC`, for which the Potency result in assay [1], in assay [2], in assay [3], in assay [4], in [5] and in [8] was “inactive” each time. The Potency entry in assay [9] and in assay [10] was “inactive” throughout. Besides, the molecule was classed as inactive in assay [6] and in assay [7].

With `CC12CCC(CC1)C(C)(C)O2`, the Potency result in assay [1], in [2], in assay [3], in assay [4], in assay [5] and in assay [8] was “inactive” each time. For the same molecule, the outcome in assay [6] and in [7] was inactive.

Consider `O=C1O[C@H](CO)[C@@H](O)[C@H](O)[C@H]1O`, for which the Potency entry in assay [1], in [2], in assay [3], in [4], in assay [5] and in assay [8] was “inactive” in each case. For the same molecule, the molecule was called inactive in assay [6].

With `COc1ccc2c(c1)C(=O)N(CCc1ccc(S(=O)(=O)NC(=O)NC3CCCCC3)cc1)C(=O)C2(C)C`, the Potency entry in [1], in assay [2], in assay [3], in [4], in assay [5] and in assay [8] was “inactive” in each case. In [6], the result was inactive.

Regarding `CC1(C)S[C@@H]2[C@H](NC(=O)Cc3ccccc3)C(=O)N2[C@H]1C(=O)O` (tested in a mixture with another compound), the Potency entry in assay [1], in [2], in assay [3], in [4], in [5] and in [8] was “inactive” each time. Moreover, the molecule was called inactive in assay [6] and in assay [7].

As to `Cc1cc2nc3c(=O)[nH]c(=O)nc-3n(C[C@H](O)[C@H](O)[C@H](O)CO)c2cc1C`, the Potency result in assay [1], in [2], in assay [3], in assay [4], in assay [5] and in [8] was “inactive” each time. Also, the call in assay [6] was inactive.

With `COc1cc(C(=O)N2CCOCC2)cc(OC)c1OC`, the Potency entry in assay [1], in assay [2], in assay [3], in [5] and in assay [8] was “inactive” throughout. The molecule was called inactive in assay [6].

As for `O=c1cc[nH]c(=S)[nH]1`, the Potency entry in assay [1], in [2], in assay [3], in [5] and in assay [9] was “inactive” throughout. Also, the molecule was called inactive in assay [6] and in [7]. Further, the Potency in assay [10] is 9270 nM (active).

Take `CC(=O)OCC(=O)[C@@]1(O)CC[C@H]2[C@@H]3CCC4=CC(=O)CC[C@]4(C)[C@H]3C(=O)C[C@@]21C`: the Potency result in assay [1], in [2], in assay [3], in assay [5] and in [8] was “inactive” throughout. Also, in [6], the molecule was called inactive.

For the molecule `C[C@](N)(Cc1ccc(O)cc1)C(=O)O`, the activity change, negative = cytotoxic in assay [1] was 0.753% [at 6.03 µM]; in assay [2], 14.1% [at 4.84 µM]; in [3] it was -5.63% [at 6.18 µM]; in assay [5], -28.9% [at 4.84 µM]; in assay [6], 5.39% [at 4.84 µM]; in assay [7], -4.89% [at 4.84 µM]. Also, the activity change, negative = cytotoxic in [8] is -37.3% [at 4.84 µM]; in [9], 4.45% [at 5.01 µM].

For the molecule `NC(=O)NNc1ccccc1`, the Potency result in assay [1], in assay [2], in assay [3], in assay [4] and in [8] was “inactive” throughout. In addition, the outcome in [6] was inactive.

`CCN(CC)C(=O)Nc1ccc(OCC(O)CNC(C)(C)C)c(C(C)=O)c1` (stereo not given): the Potency result in assay [1], in [2], in [3], in assay [5] and in assay [8] was “inactive” in each case. The molecule was called inactive in assay [6] and in [7].

On to `C[C@@H]1C[C@H]2[C@@H]3C[C@H](F)C4=CC(=O)C=C[C@]4(C)[C@@]3(F)[C@@H](O)C[C@]2(C)[C@@]1(O)C(=O)CO`, for which the Potency entry in assay [1], in assay [2], in assay [3], in [5], in assay [8] and in assay [9] was “inactive” throughout. The Potency result in [10] was “inactive”. Also, the result in assay [6] and in assay [7] was inactive.

For the molecule `CC(=O)NC(Cc1ccccc1)C(=O)O` (stereo not given), the Potency result in [1], in [2], in assay [3] and in [8] was “inactive” in each case. Moreover, the result in assay [6] and in assay [7] was inactive.

In the case of `Cn1cc[nH]c1=S`, the Potency result in assay [1], in assay [2], in [3], in assay [5] and in [8] was “inactive” each time. Further, the call in assay [6] and in assay [7] was inactive.

`O=C(O)Cc1sc(-c2ccccc2)nc1-c1ccc(Cl)cc1`: the Potency entry in [1], in assay [2], in assay [3], in assay [5] and in [8] was “inactive” throughout. Moreover, the call in [6] and in assay [7] was inactive.

Regarding `CC(=O)Oc1c(C)c(C)c2c(c1C)CC[C@@](C)(CCC[C@H](C)CCC[C@H](C)CCCC(C)C)O2`, the Potency result in assay [1], in assay [2], in assay [3], in [5] and in [8] was “inactive” each time. Moreover, the molecule was classed as inactive in [6] and in assay [7].

On to `NCCNCCNCCNCCN`, for which the activity change, negative = cytotoxic was 0.69% [at 11.5 µM] in assay [1]; -4.13% [at 9.22 µM] in assay [2]; -3.79% [at 11.5 µM] in [3]; -3.51% [at 9.22 µM] in [4]; -0.844% [at 9.22 µM] in [6]; 7.05% [at 9.22 µM] in assay [7]. For the same molecule, in [8], the activity change, negative = cytotoxic was 10.3% [at 9.22 µM].

As for `CC(C)(C)C(=O)NCCCC(=O)O`, the Potency result in assay [1], in assay [2], in assay [3], in assay [5] and in [8] was “inactive” throughout. Besides, the molecule was called inactive in assay [6] and in assay [7].

As to `Cc1cccc(C)c1NC(=O)CN(CC(=O)O)CC(=O)O`, the Potency entry in [1], in [2], in [3], in assay [5] and in assay [8] was “inactive” in each case. The result in assay [6] was inactive.

In the case of `Cc1cc2c(cc1S(N)(=O)=O)S(=O)(=O)CCC2`, the Potency entry in assay [1], in assay [2], in [3], in [5] and in [8] was “inactive” throughout. For the same molecule, the molecule was called inactive in assay [6] and in assay [7].

Regarding `Nc1ncnc2c1ncn2[C@@H]1O[C@H](CO)[C@@H](O)[C@H]1O`, the Potency entry in assay [1], in assay [2], in assay [4], in assay [5] and in [8] was “inactive” throughout. Besides, the call in [6] and in assay [7] was inactive.

Regarding `COc1ccccc1O`, the Potency result in [1], in [2], in assay [3], in [4] and in assay [8] was “inactive” throughout. Further, the outcome in assay [6] was inactive.

As for `CC[C@H]1CN2CCc3cc(OC)c(OC)cc3[C@@H]2C[C@@H]1C[C@H]1NCCc2cc(OC)c(OC)cc21`, the Potency in assay [1] is 347 nM (active); in assay [2], 2110 nM (active); in assay [3], 347 nM (active); in [5], 2110 nM (active); in assay [8] it was 3760 nM (active). The result in [7] was inactive.

Take `CCN(CC)CCSC(=O)C(c1ccccc1)c1ccccc1`: the Potency entry in [1], in assay [2], in [4] and in assay [5] was “inactive” in each case. The outcome in [6] and in assay [7] was inactive.

`Oc1cn2c(n1)Nc1ccc(Cl)c(Cl)c1C2`: the Potency entry in assay [1], in assay [2], in [3], in assay [5] and in assay [8] was “inactive” in each case. The result in [6] and in assay [7] was inactive.

For `O=C1O[C@H]([C@@H](O)CO)C(O)=C1O`, the Potency result in [1], in assay [2], in assay [3], in assay [5] and in [8] was “inactive” in each case. Besides, the call in assay [6] and in assay [7] was inactive.

Values taken from PubChem BioAssay (NCATS).
